KCNQ2 block – inhibitors of rat KCNQ2 potassium channel | B-score at 10 µM | O88943 | CHO-K1 KCNQ2, FluxOR thallium flux, 20 min; stronger effect = lower value | 310,000 compounds, 1.1% hits;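 active = fluorescence ratio B-score at most minus 3 library SDs, with starting brightness B-score within 2 library SDs, cut at about -5.5 in these data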
KCNQ2 enhance – enhances the rat KCNQ2 potassium channel. O88943. 310,000 compounds, 0.54% hits. B-score at 10 µM. CHO-K1 KCNQ2, FluxOR thallium flux fluorescence; stronger effect = higher value;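 active = fluorescence ratio B-score at least 3 SD of library B-scores, with initial fluorescence B-score within 3 of them, cut at about 5.3 in these data; same plate scores as AID 2156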;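 note: B-score of peak minus minimum over baseline fluorescence ratio after K+ and Tl+ stimulus; positive B-score means potentiation of KCNQ2 with more thallium influx and brighter signal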
Kir21 confirm – confirmation of mouse Kir2.1 potassium channel inhibitors; Kir2.1-expressing cells, FluxOR thallium flux fluorescence; stronger effect = lower value; AID 2032; 2,300 compounds, 41% hits; shares compounds with KCNQ2 enhance; Tl flux remaining, % of negative control (stronger effect = lower value), % at 10 µM;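 active = Primary-screen hit whose thallium flux fell at least 3 control SD below untreated wells in both duplicates, with normal baseline fluorescence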
HEK293 ctr – parental HEK293 activity in Kir2.1 inhibitor counter-screen; shares compounds with KCNQ2 enhance; parental HEK293 cells, FluxOR thallium flux fluorescence; 0% = unstimulated blank wells; FluxOR signal as % of negative control (100 = no effect), % at 10 µM; 2,300 compounds, 19% hits; AID 2105;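 active = dye signal at least 3 control SD above or below untreated wells in both duplicates, raw fluorescence within 3, either direction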;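 note: percent is based on the flux ratio of peak minus minimum fluorescence over baseline F0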
CHO-K1 Tl ctr – parental CHO-K1 activity in KCNQ2 potentiator counter-screen; shares compounds with KCNQ2 enhance; parental CHO-K1 cells, FluxOR thallium flux fluorescence; zero = vehicle mean+3SD, 100% = vehicle-minus-blank window; activity increase over 3SD of controls, % at 10 µM; 1,200 compounds, 43% hits; AID 2282;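 active = signal rise of at least 3 SD above the untreated control mean, in both duplicate wells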;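 note: counter screen of KCNQ2 potentiator hits so any rise reflects channel-independent effects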
KCNQ1 pot spec – human KCNQ1 counter-target activity of KCNQ2 potentiators. activation over 3SD threshold, % at 10 µM. CHO KCNQ1 stable, FluxOR thallium flux fluorescence; beyond 3SD, as % of vehicle-control signal. shares compounds with KCNQ2 enhance. 1,200 compounds, 28% hits;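 active = fluorescence ratio rise of at least 3 SD of vehicle wells above their mean, in both replicate wells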
Target sequence (P51787 whole entry, looked up): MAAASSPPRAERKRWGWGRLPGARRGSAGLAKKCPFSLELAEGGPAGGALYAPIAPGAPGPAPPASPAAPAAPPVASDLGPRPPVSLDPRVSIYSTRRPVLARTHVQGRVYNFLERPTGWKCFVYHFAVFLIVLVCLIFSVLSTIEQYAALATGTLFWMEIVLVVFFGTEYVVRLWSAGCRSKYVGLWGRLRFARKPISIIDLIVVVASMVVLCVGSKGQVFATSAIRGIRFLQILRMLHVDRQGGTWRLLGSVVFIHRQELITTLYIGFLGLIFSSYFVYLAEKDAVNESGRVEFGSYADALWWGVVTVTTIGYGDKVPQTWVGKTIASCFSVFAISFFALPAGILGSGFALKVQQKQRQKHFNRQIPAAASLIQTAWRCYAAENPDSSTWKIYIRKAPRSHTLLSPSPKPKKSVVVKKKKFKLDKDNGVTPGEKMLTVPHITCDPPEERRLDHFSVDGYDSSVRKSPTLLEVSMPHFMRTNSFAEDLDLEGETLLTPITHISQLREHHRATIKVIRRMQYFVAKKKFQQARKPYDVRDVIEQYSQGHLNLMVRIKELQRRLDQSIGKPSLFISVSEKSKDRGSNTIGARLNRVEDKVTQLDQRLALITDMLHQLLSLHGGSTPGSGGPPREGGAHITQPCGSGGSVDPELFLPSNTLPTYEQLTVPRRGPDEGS
KCNQ2 pot conf – confirmation of rat KCNQ2 potassium channel potentiators | shares compounds with KCNQ2 enhance | CHO-KCNQ2 cells, FluxOR thallium flux fluorescence | potentiation, less the hit threshold, % at 10 µM | 1,200 compounds, 68% hits | AID 2287;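 active = fluorescence ratio rising 3 SD or more over the vehicle control mean in both replicates, plus primary screen hit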;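 note: peak minus minimum thallium fluorescence divided by baseline after K/Tl stimulus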
Kir21 spec – tests whether KCNQ2 potentiators also affect mouse Kir2.1 | shares compounds with KCNQ2 enhance | HEK293 Kir2.1, FluxOR thallium flux fluorescence | activity over 3SD threshold, % at 10 µM | 1,200 compounds, 2% hits;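 active = fluorescence ratio rise of at least 3 SD above the vehicle-control mean, seen in both replicates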
KCNQ2 W236L pot – potentiates the retigabine-insensitive rat KCNQ2 W236L mutant channel; shares compounds with KCNQ2 enhance; CHO KCNQ2-W236L, automated patch clamp current; current increase over 3SD of negative controls (%), stronger effect = higher value, % at 25 µM; 940 compounds, 10% hits; AID 2558;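 active = current increase at least 3 SD of the untreated controls above them in both duplicate recordings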
Of the large screens only hits and unclear results are named; the others gave an inactive call (follow-up assays come after a bar, where shown). Most compounds without a hit are left out; they make up all but 1.6% or so of the library.

CSc1nsc(NC(=O)OCc2ccc(Cl)cc2)n1	KCNQ2 enhance 5.8 | Kir21 confirm inactive | HEK293 ctr inactive | CHO-K1 Tl ctr 89 | KCNQ1 pot spec inactive | KCNQ2 pot conf inactive | Kir21 spec inactive
COc1ccc2c(COC(=O)CCS(=O)(=O)c3ccc(C)cc3)cc(=O)oc2c1	none
Nc1ccc(C(=O)N/N=C/c2cccc(Oc3ccccc3)c2)cc1	none | Kir21 confirm 56% | HEK293 ctr inactive
S=c1[nH]c2ccc(Cl)cc2[nH]1	none
Cc1onc(-c2ccccc2Cl)c1C(=O)Nc1ccc(N2CCOCC2)cc1	none (no result: KCNQ2 enhance)
CCN1/C(=C/c2ccc3ccccc3[n+]2CCCS(=O)(=O)[O-])C=Cc2cc(C)ccc21	none
Cc1cc(C)c(C(=O)CN2C(=O)NC3(CCCCCC3)C2=O)cc1C	none (no result: KCNQ2 enhance)
COCCN1Cc2cccc(C(=O)NCCCN3CCCC3=O)c2C1=O	none
CCOc1cc(CNCc2ccncc2)cc(Br)c1OCc1ccc(F)cc1	none (no result: KCNQ2 enhance) | Kir21 confirm inactive | HEK293 ctr inactive
CCN(Cc1ccccc1)CC(O)COC(c1ccc(OC)cc1)c1ccc(OC)cc1 (stereo not given)	none (no result: KCNQ2 enhance) | Kir21 confirm 66% | HEK293 ctr inactive
COc1ccc(OCC(=O)N2N=C(C)CC2(O)C(F)(F)F)cc1 (stereo not given)	none (no result: KCNQ2 enhance)
Cc1ccccc1C(=O)NC1CCN(CC(=O)Nc2ccccc2Cl)CC1	none
O=C(CSc1ccc(Cl)cc1)N1N=CCC1c1ccccc1 (stereo not given)	none (no result: KCNQ2 enhance) | Kir21 confirm 66% | HEK293 ctr inactive
CSc1nnc(NC(=O)c2nc(S(=O)(=O)Cc3cccc(C)c3)ncc2Cl)s1	KCNQ2 enhance 13 | CHO-K1 Tl ctr inactive | KCNQ1 pot spec 4.6 | KCNQ2 pot conf 84 | Kir21 spec inactive | KCNQ2 W236L pot 35%
Cc1cccc(C)c1NC(=S)N1CCC(c2ccccc2)C1 (stereo not given)	none (no result: KCNQ2 enhance)
O=C(NCCCN1CCCC1)[C@H](CSCc1ccccc1)N1Cc2ccccc2C1=O	none
O=C1NC2(CCCCCCC2)C(=O)N1Cc1ccc(F)cc1	none (no result: KCNQ2 enhance)
COc1ccc(-c2cc(C(=O)NNC(=O)c3csc(N4CCOCC4)n3)c3ccccc3n2)cc1OC	none
CCN1C(=O)CSc2ccc(C(=O)NCc3ccc(OC)cc3)cc21	none | Kir21 confirm 58% | HEK293 ctr inactive
COc1cccc(C(=O)NNC(=O)C(=O)Nc2cccc3ccccc23)c1	KCNQ2 enhance 12.8 | Kir21 confirm inactive | HEK293 ctr inactive | CHO-K1 Tl ctr inactive | KCNQ1 pot spec 8.8 | KCNQ2 pot conf inactive | Kir21 spec inactive
O=C(CCc1ccccc1)c1nnc(-c2ccccc2)o1	none (no result: KCNQ2 enhance)
O=C(O)/C=C/C(=O)NCc1csc2ccccc12	none
Cc1cc(C(=O)CSc2nc3ccccc3o2)c(C)n1CC1CCCO1 (stereo not given)	none
C=CCn1c(=S)[nH]c2ccc(Br)cc2c1=O	KCNQ2 enhance 5.9 | Kir21 confirm inactive | HEK293 ctr inactive | CHO-K1 Tl ctr inactive | KCNQ1 pot spec inactive | KCNQ2 pot conf inactive | Kir21 spec inactive | KCNQ2 W236L pot inactive
CCN1CCN(S(=O)(=O)c2c(C)cc(C)cc2C)CC1	none
COc1ccc(NC(=O)COc2ccc(N(C)S(=O)(=O)c3ccc(Cl)cc3)cc2)cc1OC	none (no result: KCNQ2 enhance)
COc1ccc(-n2ncc3c2CC(C)(C)CC3NC(=O)C2CCN(C(C)=O)CC2)cc1 (stereo not given)	none (no result: KCNQ2 enhance)
O=C(CCc1nc2ccccc2[nH]1)Nc1ccc(F)cc1	none (no result: KCNQ2 enhance)
CC1=CC(C#N)(C#N)C(C#N)(C#N)C(c2ccccc2)N1 (stereo not given)	none (no result: KCNQ2 enhance)
CC(C)(C)OC(=O)NCCc1nnc(SCc2ccc(Cl)cc2Cl)o1	KCNQ2 block -5.9 | Kir21 confirm 34% | HEK293 ctr inactive
COCCC(=O)N1CCC(Oc2ccc(C(=O)N3CCCC(COC)C3)cc2)CC1 (stereo not given)	none
C/C(=N\NC(=O)CSc1nc2ccccc2s1)c1cccnc1	none (no result: KCNQ2 enhance)
COc1cc(CN(C)CCc2ccccc2)ccc1OCc1ccccc1	none (no result: KCNQ2 enhance) | Kir21 confirm 16% | HEK293 ctr inactive
COc1ccc(-c2csc(NC(=S)NC(=O)c3cccs3)n2)cc1Br	KCNQ2 enhance 7.07 | Kir21 confirm inactive | HEK293 ctr 70.0% | CHO-K1 Tl ctr inactive | KCNQ1 pot spec inactive | KCNQ2 pot conf inactive | Kir21 spec inactive
CC[C@@H](C)[C@H](CN[C@H](CNC)C(C)C)NC[C@@H](C)c1ccc(CC(C)C)cc1	none (no result: KCNQ2 enhance) | Kir21 confirm 26% | HEK293 ctr inactive
CCCCN(CCCC)c1nc(OC)nc(-n2nnc(C(C)=O)c2C)n1	KCNQ2 enhance 8 | Kir21 confirm inactive | HEK293 ctr inactive | CHO-K1 Tl ctr inactive | KCNQ1 pot spec inactive | KCNQ2 pot conf inactive | Kir21 spec inactive | KCNQ2 W236L pot inactive
COc1ccc(-c2csc(NC(=O)c3ccc(C(C)(C)C)cc3)c2C(=O)O)cc1	KCNQ2 enhance 6.5 | Kir21 confirm inactive | HEK293 ctr inactive | CHO-K1 Tl ctr inactive | KCNQ1 pot spec inactive | KCNQ2 pot conf inactive | Kir21 spec inactive
O=C(N/N=C/c1ccc(-c2ccc(S(=O)(=O)Nc3ncccn3)cc2)o1)c1cc2ccccc2cc1O	KCNQ2 enhance 5.5 | Kir21 confirm inactive | HEK293 ctr inactive | CHO-K1 Tl ctr inactive | KCNQ1 pot spec inactive | KCNQ2 pot conf inactive | Kir21 spec inactive
O=C(N/N=C/c1ccccc1)c1ccc(N2CCCC2=O)cc1	none
NC(=O)C1=C[C@@H](c2ccc(Br)cc2)C[C@@H](OCc2ccc(CO)cc2)O1	none (no result: KCNQ2 enhance)
CC(C)(Oc1ccc(Cl)cc1)C(=O)Nc1c2c(nn1C(C)(C)C)CS(=O)(=O)C2	none (no result: KCNQ2 enhance)
CC(C)C(OC(=O)CN1C(=O)c2ccccc2C1=O)C(=O)NC1CCCC1 (stereo not given)	none (no result: KCNQ2 enhance)
COc1ccccc1N1CCN(C(=O)CSc2nc(C)c(Cc3ccccc3)c(=O)[nH]2)CC1	KCNQ2 enhance 9.2 | Kir21 confirm inactive | HEK293 ctr inactive | CHO-K1 Tl ctr inactive | KCNQ1 pot spec inactive | KCNQ2 pot conf 29 | Kir21 spec inactive | KCNQ2 W236L pot inactive
COc1cccc(/C=C(/C(=O)OCC(=O)NCC2CCCO2)c2ccccc2)c1 (stereo not given)	none (no result: KCNQ2 enhance)
